Data on five molecules can be found in PubChem BioAssay.

Structures are written as SMILES. Active and inactive are the calls of the source. Unless noted, the rule behind the calls is not given here.

Experiment [1] deals with Wnt5a (protein binding on small-molecule microarray). The experiment is described as follows: Wnt5a binders on small-molecule microarray, primary screen, biophysical, 635/667 nm fluorescence (AID 1142).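 Note: fluorescence read at 667 nm with signal to noise per printed feature.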 Particulars: 635 nm fluorescence, higher = more signal.
The nature of experiment [2]: cell viability in Huh7 cells, primary screen, cytotoxicity control for HCV replication inhibitor project, CellTiter-Glo luminescence, basal, 48 h (AID 1143).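 Note: Huh7 hepatoma cells carrying a hepatitis C replication reporter with no stimulus; test concentration not given here.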 Particulars: Huh7 HCV replicon, higher = more signal, called active from +8 up or from −8 down.
A short description of experiment [3]: P. aeruginosa biofilm formation inhibitors, primary screen, PAO1 strain, BacTiter-Glo luminescence, LB-PBS (AID 1144). Particulars: 12 h, higher = more signal.
The nature of experiment [4]: CREB reporter modulators without forskolin, primary screen, cell-based, PC12, CRE-LacZ reporter, unstimulated (AID 1145). Particulars: no forskolin, luminescence, 4.5 h, higher = more signal, called active from +8 up or from −8 down.
A short description of experiment [5]: CREB reporter modulators under forskolin, primary screen, cell-based, PC12, CRE-LacZ reporter, forskolin-stimulated (AID 1146).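 Note: PC12 cells with 6xCRE LacZ reporter stimulated by forskolin 10 µM; beta-galactosidase reporter signal reflecting CREB driven transcription.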 Particulars: luminescence, 4.5 h, higher = more signal, called active from +8 up or from −8 down.
The target in experiment [6] is Streptavidin (Streptomyces avidinii) (UniProt P22629). The experiment is described as follows: streptavidin binders on small-molecule microarray, primary screen, artefact control for SMM compound annotation, biophysical, 635/667 nm fluorescence (AID 1147).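 Note: signal reflects streptavidin binding to arrayed compounds as a control protein.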 Particulars: streptavidin binding, higher = more signal.
Experiment [7] can be described thus: small-molecule binders of probe aInhba, primary screen, biochemical, small-molecule microarray, 635/667 nm fluorescence (AID 1148).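 Note: score merges 667nm spot fluorescence with signal-to-noise for antibody binding to printed compounds.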 Particulars: higher = more signal.
Experiment [8] addresses Torsin-1A (Homo sapiens) (UniProt O14656). The experiment is described as follows: torsin A binders from cell lysate, primary screen, small-molecule microarray, wild-type, 635/667 nm (AID 1149). Particulars: COS7 hTOR1A-WT lysate, 635 nm fluorescence, higher = more signal.
The target is the same in experiment [9]. The experiment is described as follows: small-molecule binders of mutant TOR1A in lysate, primary screen, cell lysate, small-molecule microarray, COS7 lysate, 635/667 nm fluorescence (AID 1150).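 Note: score pools 667 nm emission and signal to noise measuring lysate protein binding.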 Particulars: COS7 hTOR1A mutant lysate, 635 nm fluorescence, higher = more signal.
In experiment [10] the test system is Sonic hedgehog protein (Shh). The experiment is described as follows: small-molecule binders of Shh protein, primary screen, biochemical, small-molecule microarray, 635/667 nm fluorescence (AID 1151).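 Note: Shh protein binding to compounds spotted on small-molecule microarray slides; score combines spot fluorescence intensity with signal-to-noise across triplicate slides.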 Particulars: small-molecule microarray binding, 635 nm fluorescence; higher = more signal.
Experiment [11] can be described thus: E. coli DRC41 culture turbidity changes, primary screen, E. coli filamentation inducer project, strain DRC41, OD650, 48 h (AID 1152).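 Note: E. coli MC1000 strain DRC41 lacking acrAB efflux pump and sulA.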 Particulars: E. coli DRC41 (acrAB sulA), higher = more signal, called active from +8 up or from −8 down.
A short description of experiment [12]: small-molecule binders of probe aLefty1, primary screen, biochemical, small-molecule microarray, 635/667 nm fluorescence (AID 1153).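 Note: score merges spot fluorescence with signal-to-noise ratio from the scanned slide images.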 Particulars: higher = more signal.
Experiment [13] is described as follows: PSAC antagonists in infected red cells, primary screen, cell-based, P. falciparum Indochina, OD700, 1 h (AID 1154). Particulars: P. falciparum Indochina infected RBC osmotic lysis, higher = more signal, called active from +8 up or from −8 down.
Experiment [14] in a line: PSAC antagonists in infected red cells, primary screen, cell-based, P. falciparum Indochina, OD700, 2 h (AID 1155).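 Note: lysis reports solute entry through the parasite surface anion channel PSAC; channel blockers reduce lysis of infected cells.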 The conditions noted are these: P. falciparum Indochina infected erythrocytes, osmotic lysis OD700; higher = more signal, called active from +8 up or from −8 down.
Experiment [15] is described as follows: osmotic lysis modulators in infected erythrocytes, primary screen, PSAC antagonist project, cell-based, P. falciparum Indochina, OD700, 3 h (AID 1156). The conditions noted are these: higher = more signal, called active from +8 up or from −8 down.
Experiment [16] in a line: PSAC antagonists in infected red cells, primary screen, cell-based, P. falciparum Indochina, OD700, 18 h (AID 1157). The conditions noted are these: P. falciparum Indochina infected erythrocytes, osmotic lysis OD700, 18 h; higher = more signal, called active from +8 up or from −8 down.
Experiment [17] is described as follows: modulators of S6 phosphorylation in cells, primary screen, cell-based, A549, cytoblot, luminescence, serum-stimulated (AID 1158).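 Note: serum-stimulated A549 lung adenocarcinoma cells; signal is phosphorylated S6 detected by cytoblot immunostaining with HRP secondary.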 The conditions noted are these: A549 phospho-S6 cytoblot, 5 h, higher = more signal.
The target in experiment [18] is NADPH oxidase 2 (Homo sapiens) (UniProt P04839). The experiment is described as follows: NOX2-dependent H2O2 signal modulators, primary screen, NOX inhibitor project, cell-based, HEK293-NOX2, PMA-stimulated, Amplex Red fluorescence (AID 1159). Note: test concentration not given here. Particulars: 45 min, higher = more signal, called active from +8 up or from −8 down.
Experiment [19] has as its target NADPH oxidase 4 (Homo sapiens) (UniProt Q9NPH5). The experiment is described as follows: NOX4-dependent H2O2 signal modulators, primary screen, NOX inhibitor project, cell-based, HEK293-NOX4, tetracycline-induced, Amplex Red fluorescence (AID 1160). The conditions noted are these: 45 min, higher = more signal, called active from +8 up or from −8 down.
Experiment [20] addresses NADPH oxidase 5 (Homo sapiens) (UniProt Q96PH1). The experiment is described as follows: NOX5-dependent H2O2 signal modulators, primary screen, NOX inhibitor project, cell-based, HEK293-NOX5, Amplex Red fluorescence (AID 1161). The conditions noted are these: HEK293-NOX5, ionomycin, 45 min, higher = more signal.

NADPH oxidase 4 (Homo sapiens), sequence (Q9NPH5 whole entry, looked up): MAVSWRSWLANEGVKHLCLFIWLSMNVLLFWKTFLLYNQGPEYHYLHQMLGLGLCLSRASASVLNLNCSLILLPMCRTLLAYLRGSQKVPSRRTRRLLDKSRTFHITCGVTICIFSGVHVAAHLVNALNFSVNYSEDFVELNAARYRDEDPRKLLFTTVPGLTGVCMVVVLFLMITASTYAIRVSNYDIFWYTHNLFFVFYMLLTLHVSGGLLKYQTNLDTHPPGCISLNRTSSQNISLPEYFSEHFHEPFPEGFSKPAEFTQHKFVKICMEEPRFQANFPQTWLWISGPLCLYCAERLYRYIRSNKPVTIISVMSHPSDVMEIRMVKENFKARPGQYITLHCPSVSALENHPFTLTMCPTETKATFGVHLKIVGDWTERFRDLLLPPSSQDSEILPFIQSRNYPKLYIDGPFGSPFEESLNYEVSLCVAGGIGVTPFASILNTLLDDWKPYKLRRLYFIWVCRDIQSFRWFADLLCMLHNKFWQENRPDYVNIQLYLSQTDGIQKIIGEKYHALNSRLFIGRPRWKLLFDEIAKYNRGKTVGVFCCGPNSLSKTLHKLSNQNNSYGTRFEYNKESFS
NADPH oxidase 5 (Homo sapiens), sequence (Q96PH1 whole entry, looked up): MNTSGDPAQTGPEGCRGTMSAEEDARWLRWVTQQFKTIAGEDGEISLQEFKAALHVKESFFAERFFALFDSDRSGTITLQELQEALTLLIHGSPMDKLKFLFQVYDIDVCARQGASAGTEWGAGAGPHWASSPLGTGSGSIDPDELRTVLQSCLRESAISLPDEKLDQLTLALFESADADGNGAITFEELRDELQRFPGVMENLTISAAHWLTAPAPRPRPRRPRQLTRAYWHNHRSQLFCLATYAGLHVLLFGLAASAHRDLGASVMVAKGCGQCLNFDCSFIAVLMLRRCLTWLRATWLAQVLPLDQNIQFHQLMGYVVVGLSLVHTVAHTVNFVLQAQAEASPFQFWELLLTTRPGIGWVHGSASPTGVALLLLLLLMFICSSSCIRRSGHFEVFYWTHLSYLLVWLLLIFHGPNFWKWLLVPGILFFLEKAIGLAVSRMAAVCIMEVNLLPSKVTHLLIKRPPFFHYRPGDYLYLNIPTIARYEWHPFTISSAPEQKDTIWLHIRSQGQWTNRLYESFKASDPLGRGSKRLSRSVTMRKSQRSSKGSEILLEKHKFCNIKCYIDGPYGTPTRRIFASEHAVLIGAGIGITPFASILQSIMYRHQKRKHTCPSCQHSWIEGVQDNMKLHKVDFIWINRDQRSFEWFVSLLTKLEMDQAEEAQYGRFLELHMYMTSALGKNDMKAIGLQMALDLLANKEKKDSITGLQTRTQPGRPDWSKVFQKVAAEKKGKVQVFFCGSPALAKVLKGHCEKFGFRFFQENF
Streptavidin (Streptomyces avidinii), sequence (P22629 whole entry, looked up): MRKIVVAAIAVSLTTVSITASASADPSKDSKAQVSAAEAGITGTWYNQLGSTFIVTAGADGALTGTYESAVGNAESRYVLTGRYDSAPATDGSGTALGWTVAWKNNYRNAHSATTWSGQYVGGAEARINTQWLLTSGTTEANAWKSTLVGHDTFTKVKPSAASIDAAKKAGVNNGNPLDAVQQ
NADPH oxidase 2 (Homo sapiens), sequence (P04839 whole entry, looked up): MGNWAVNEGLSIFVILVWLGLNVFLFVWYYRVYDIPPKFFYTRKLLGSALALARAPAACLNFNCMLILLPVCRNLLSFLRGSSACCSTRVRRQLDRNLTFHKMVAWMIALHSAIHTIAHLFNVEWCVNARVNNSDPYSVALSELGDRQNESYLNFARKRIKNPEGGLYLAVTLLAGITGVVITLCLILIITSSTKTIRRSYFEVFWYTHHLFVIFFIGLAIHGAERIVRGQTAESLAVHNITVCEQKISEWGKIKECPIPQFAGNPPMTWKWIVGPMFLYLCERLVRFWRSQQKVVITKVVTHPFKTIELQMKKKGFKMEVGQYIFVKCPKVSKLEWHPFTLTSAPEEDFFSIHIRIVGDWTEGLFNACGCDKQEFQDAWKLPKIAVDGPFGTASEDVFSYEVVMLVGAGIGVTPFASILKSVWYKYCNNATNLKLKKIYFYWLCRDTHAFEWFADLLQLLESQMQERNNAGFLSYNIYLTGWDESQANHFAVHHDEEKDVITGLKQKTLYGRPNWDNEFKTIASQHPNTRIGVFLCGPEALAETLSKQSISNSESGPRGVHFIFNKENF
Torsin-1A (Homo sapiens), sequence (O14656 whole entry, looked up): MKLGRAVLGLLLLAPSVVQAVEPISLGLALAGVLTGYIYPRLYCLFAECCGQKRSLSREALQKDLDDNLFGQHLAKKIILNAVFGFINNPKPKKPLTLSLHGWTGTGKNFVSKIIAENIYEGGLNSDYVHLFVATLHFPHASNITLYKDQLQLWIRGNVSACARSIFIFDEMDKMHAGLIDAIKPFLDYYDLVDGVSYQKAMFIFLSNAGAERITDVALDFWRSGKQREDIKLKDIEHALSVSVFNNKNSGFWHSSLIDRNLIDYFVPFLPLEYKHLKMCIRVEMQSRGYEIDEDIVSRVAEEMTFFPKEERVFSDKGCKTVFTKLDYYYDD

Regarding `COc1ccc(CCNC(=O)[C@@H]2c3ccccc3C(=O)N(Cc3ccccc3OC)[C@H]2c2ccc(CO)cc2)cc1`, the composite z-score in experiment [1] was determined as 0.321; in [6], 0.628; in experiment [7], 0.0028; in the experiment with Torsin-1A (Homo sapiens) [8], 0.824; with Torsin-1A (Homo sapiens) [9] it was 0.321; in experiment [10], 0.126. This molecule had a composite z-score in experiment [12] of -0.0303. Also, the z-score was -0.449 (inactive) in experiment [2]; -0.0742 (inactive) in experiment [3]; 0.531 (inactive) in [4]; -1.12 (inactive) in [5]; -0.499 (inactive) in experiment [11]; 3.02 (inactive) in [13]. For the same molecule, the z-score is 0.0323 (inactive) in experiment [14]; 0.709 (inactive) in [15]; -0.0383 (inactive) in experiment [16]; -0.0817 in experiment [17]; -1.31 (inactive) in experiment [18]; -0.213 (inactive) in [19]. In experiment [20], this molecule displayed a z-score of -2.09.
Consider `COc1cc(C(O)C2C=CC3C(=O)N(c4ccccc4)C(=O)C3N2Nc2ccccc2F)cc(OC)c1OC` (stereo not given), for which the composite z-score worked out at 0.36 in experiment [1]; 0.135 in experiment [6]; 0.177 in [7]; 0.0422 with Torsin-1A (Homo sapiens) [8]; 0.8 in the experiment with Torsin-1A (Homo sapiens) [9]; 0.429 in experiment [10]. The composite z-score in [12] was found to be 0.149. Besides, the z-score in experiment [2] is -1.73 (inactive); in [3], 0.0706 (inactive); in experiment [4], 1.61 (inactive); in experiment [5], 1.05 (inactive); in experiment [11], -1.19 (inactive); in experiment [13], 5.94 (inactive). For the same molecule, the z-score in [14] was 1.25 (inactive); in experiment [15] it was -0.276 (inactive); in [16] it was 0.462 (inactive); in [17], -1.01; in experiment [18], -1.67 (inactive); in [19], -4.07 (inactive). Besides, the z-score in experiment [20] is -3.16.
As to `COCCOC(=O)N1C(=O)[C@@]2(c3ccccc31)[C@H](c1ccc(O)cc1)N1[C@H](c3ccccc3)[C@H](c3ccccc3)OC(=O)[C@H]1[C@@H]2C(=O)N1CCCCCCC1`, the composite z-score was 1.08 in experiment [1]; 3.03 in experiment [6]; 2.08 in [7]; 1.32 with Torsin-1A (Homo sapiens) [8]; 2.13 with Torsin-1A (Homo sapiens) [9]; 1.96 in [10]. The same molecule returned a composite z-score in experiment [12] of 2.86. Further, the z-score is -2.61 (inactive) in experiment [2]; -1.17 (inactive) in experiment [3]; 0.0816 (inactive) in [4]; -0.0911 (inactive) in [5]; -0.59 (inactive) in experiment [11]; -0.0501 (inactive) in experiment [13]. Besides, the z-score in experiment [14] was 0.619 (inactive); in experiment [15], -0.363 (inactive); in [16], 0.14 (inactive); in experiment [17], -0.43; in experiment [18], 0.54 (inactive); in [19] it was 0.898 (inactive). Moreover, the z-score in [20] was 1.32.
As to `COCCOC(=O)N1C(=O)[C@@]2(c3cc(C#CCC(C(=O)OC)C(=O)OC)ccc31)[C@H](c1ccc(O)cc1)N1[C@H](c3ccccc3)[C@H](c3ccccc3)OC(=O)[C@H]1[C@@H]2C(=O)Nc1nc2ccccc2s1`, the composite z-score in experiment [1] came out at 0.553; in experiment [6] it was 0.633; in [7] it was 0.221; in the experiment with Torsin-1A (Homo sapiens) [8], 0.533; with Torsin-1A (Homo sapiens) [9] it was 0.479; in [10] it was 1.77. The same molecule returned a composite z-score in experiment [12] of 0.251. For the same molecule, the z-score is -1.48 (inactive) in experiment [2]; 0.164 (inactive) in experiment [3]; -0.195 (inactive) in experiment [4]; -0.521 (inactive) in [5]; 0.306 (inactive) in experiment [11]; 2.75 (inactive) in experiment [13]. Also, the z-score in experiment [14] is 0.666 (inactive); in experiment [15], 0.34 (inactive); in experiment [16] it was 0.802 (inactive); in experiment [17] it was -0.286; in experiment [18] it was 1.1 (inactive); in experiment [19], -1.09 (inactive). The molecule further came in with a z-score in experiment [20] of 0.698.
With `CO[C@H]1O[C@H](CO)[C@@H](OC(=O)Nc2ccccc2-c2ccccc2)[C@H](OC(=O)Nc2ccccc2)[C@H]1OC(=O)Nc1ccccc1`, the composite z-score came to 1.32 in experiment [1]; 0.29 in [6]; 0.122 in experiment [7]; 0.616 with Torsin-1A (Homo sapiens) [8]; 1.6 in the experiment with Torsin-1A (Homo sapiens) [9]; 1.1 in [10]. The molecule further came in with a composite z-score in [12] of 0.0405. For the same molecule, the z-score in experiment [2] was -3.8 (inactive); in experiment [3] it was -0.589 (inactive); in experiment [4] it was -0.254 (inactive); in experiment [5], -2.07 (inactive); in experiment [11], 0.299 (inactive); in experiment [13] it was 2.62 (inactive). Further, the z-score is 0.772 (inactive) in experiment [14]; 0.375 (inactive) in [15]; 0.521 (inactive) in experiment [16]; 0.144 in experiment [17]; -1.62 (inactive) in experiment [18]; -1.72 (inactive) in [19]. The molecule further registered a z-score in experiment [20] of -1.4.
